A short description of assay [1]: antimalarial activity against Dd2 strain (AID 2302;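 active = growth inhibition above 50% at the single 2 µM test dose, taken to imply half-maximal potency below 2 µM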;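 also: 0% = DMSO untreated growth and 100% = chloroquine plus artemisinin killed control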). Conditions: P. falciparum Dd2 in RBCs, LDH growth readout, 72 h; at 2 µM; active compounds read high.
A short description of assay [2]: human hepatoma cell viability loss – ATP luminescence, cytotoxicity control for P. falciparum antimalarial project, primary screen (AID 2303;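 active = inhibition above 50%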;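 also: 0% = DMSO wells and 100% = digitonin-killed cells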). Conditions: HepG2 viability, 24-48 h, at 10 µM, active compounds read high.
Assay [3] concerns the target L-lactate dehydrogenase (Plasmodium falciparum (isolate CDC / Honduras)) (UniProt Q27743). In words: PfLDH activity inhibition – cell lysate, 3D7 strain, counter-screen for P. falciparum growth inhibition project (AID 2304).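 Also: 0% = vehicle and 100% = reference inhibitor.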 Conditions: P. falciparum 3D7 crude extract, LDH APAD/NBT absorbance; at 2 µM; active compounds read high. In general terms: The purpose of a counterscreen is to sort out artefacts and off-target activity.

A short description of assay [4]: inhibition of 3D7 malaria parasite growth – strain 3D7 (AID 2306).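 Also: 0% = DMSO wells and 100% = chloroquine plus artemisinin control wells.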 Conditions: P. falciparum 3D7 erythrocytic growth, LDH absorbance, 72 h; at 2 µM; active compounds read high.
The target of assay [5] is Calcium-dependent protein kinase 1 (Plasmodium falciparum (isolate 3D7)) (UniProt P62344). In words: PfCDPK1 kinase inhibitors, biochemical, TCAMS library (AID 1159585; cut-off not given, nearly all actives have IC50 up to about 0.98 µM;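 also: inhibitors leave more ATP so luminescence rises with inhibition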). The following applies: recombinant PfCDPK1, Kinase-Glo ATP depletion luminescence. (In general: Kinase-Glo reads ATP consumption through a luciferase reaction.)
For assay [6], the target named is Plasmodium falciparum protein kinase 6 (PK6, PF3D7_1337100) (UniProt Q8IDW1). The experiment in a line: PfPK6 kinase inhibitors, biochemical, TCAMS library (AID 1159586). The following applies: recombinant PfPK6, Kinase-Glo ATP depletion luminescence.
For assay [7], the target named is Protein kinase 7 (PK7), Plasmodium falciparum 3D7 (PF3D7_0213400) (UniProt Q7YTF7). In words: inhibition of Plasmodium PK7 catalytic activity – biochemical, TCAMS antimalarial set, Kinase-Glo luminescence (AID 1159587). The following applies: recombinant PfPK7, Kinase-Glo ATP depletion luminescence.
In assay [8] the target is Calcium-dependent protein kinase 4 (Plasmodium falciparum (isolate 3D7)) (UniProt Q8IBS5). In words: PfCDPK4 kinase inhibitors, biochemical, TCAMS library (AID 1159588; cut-off not given, nearly all actives have IC50 up to about 0.91 µM). The following applies: recombinant PfCDPK4, Kinase-Glo ATP depletion luminescence.

Usually inhibition stands for the relative decrease from the control value, in per cent.

“And” between values parts separate entries of the source, which are not always exact repeats. Identical values can stand only once. Unmarked numbers belong to inactive results. For some assays here: Entries with a potency or affinity are not part of this list. The source made the active and inactive calls. Unless noted, no rule for the calls is given here.

Sequence of Calcium-dependent protein kinase 4 (Plasmodium falciparum (isolate 3D7)) (Q8IBS5 whole entry, looked up): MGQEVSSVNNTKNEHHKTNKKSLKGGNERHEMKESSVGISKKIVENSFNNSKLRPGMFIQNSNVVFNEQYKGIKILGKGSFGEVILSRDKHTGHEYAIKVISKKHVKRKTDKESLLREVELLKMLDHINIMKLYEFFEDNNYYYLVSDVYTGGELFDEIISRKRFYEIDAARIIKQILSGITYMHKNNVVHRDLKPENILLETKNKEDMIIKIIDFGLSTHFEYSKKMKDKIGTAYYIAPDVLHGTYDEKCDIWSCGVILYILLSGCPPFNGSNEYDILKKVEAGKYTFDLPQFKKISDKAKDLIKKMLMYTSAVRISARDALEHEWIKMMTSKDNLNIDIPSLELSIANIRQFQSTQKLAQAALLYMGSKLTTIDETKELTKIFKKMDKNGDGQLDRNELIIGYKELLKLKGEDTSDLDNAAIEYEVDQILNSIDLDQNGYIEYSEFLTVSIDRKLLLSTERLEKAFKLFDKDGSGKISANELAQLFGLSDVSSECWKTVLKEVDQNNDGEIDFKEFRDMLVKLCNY
Sequence of L-lactate dehydrogenase (Plasmodium falciparum (isolate CDC / Honduras)) (Q27743 whole entry, looked up): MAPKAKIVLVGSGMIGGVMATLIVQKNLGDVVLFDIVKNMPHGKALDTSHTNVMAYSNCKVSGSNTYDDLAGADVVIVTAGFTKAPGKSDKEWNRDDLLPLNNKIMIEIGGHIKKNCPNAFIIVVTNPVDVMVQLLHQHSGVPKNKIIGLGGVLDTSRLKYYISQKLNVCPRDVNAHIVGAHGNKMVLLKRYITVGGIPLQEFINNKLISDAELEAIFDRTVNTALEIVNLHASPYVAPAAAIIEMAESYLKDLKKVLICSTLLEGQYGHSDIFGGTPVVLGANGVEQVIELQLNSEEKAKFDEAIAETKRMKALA
Sequence of Protein kinase 7 (PK7), Plasmodium falciparum 3D7 (PF3D7_0213400) (Q7YTF7 1-343): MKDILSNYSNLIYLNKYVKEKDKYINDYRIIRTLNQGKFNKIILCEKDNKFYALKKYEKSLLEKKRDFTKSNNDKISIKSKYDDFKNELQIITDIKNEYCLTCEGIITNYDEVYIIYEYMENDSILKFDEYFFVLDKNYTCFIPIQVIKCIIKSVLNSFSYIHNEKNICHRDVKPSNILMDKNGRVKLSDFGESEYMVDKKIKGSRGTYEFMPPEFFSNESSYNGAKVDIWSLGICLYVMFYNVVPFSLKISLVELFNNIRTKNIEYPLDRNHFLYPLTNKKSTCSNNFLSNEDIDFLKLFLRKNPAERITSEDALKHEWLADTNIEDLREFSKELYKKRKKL
Sequence of Plasmodium falciparum protein kinase 6 (PK6, PF3D7_1337100) (Q8IDW1 1-305): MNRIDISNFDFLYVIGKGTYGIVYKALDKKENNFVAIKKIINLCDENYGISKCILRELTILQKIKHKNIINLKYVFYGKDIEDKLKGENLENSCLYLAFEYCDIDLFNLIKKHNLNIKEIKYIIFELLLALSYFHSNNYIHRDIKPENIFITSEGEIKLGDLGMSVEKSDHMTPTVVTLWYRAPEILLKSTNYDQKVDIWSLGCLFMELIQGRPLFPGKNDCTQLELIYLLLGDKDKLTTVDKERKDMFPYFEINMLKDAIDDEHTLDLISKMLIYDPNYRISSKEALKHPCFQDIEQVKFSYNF
Sequence of Calcium-dependent protein kinase 1 (Plasmodium falciparum (isolate 3D7)) (P62344 whole entry, looked up): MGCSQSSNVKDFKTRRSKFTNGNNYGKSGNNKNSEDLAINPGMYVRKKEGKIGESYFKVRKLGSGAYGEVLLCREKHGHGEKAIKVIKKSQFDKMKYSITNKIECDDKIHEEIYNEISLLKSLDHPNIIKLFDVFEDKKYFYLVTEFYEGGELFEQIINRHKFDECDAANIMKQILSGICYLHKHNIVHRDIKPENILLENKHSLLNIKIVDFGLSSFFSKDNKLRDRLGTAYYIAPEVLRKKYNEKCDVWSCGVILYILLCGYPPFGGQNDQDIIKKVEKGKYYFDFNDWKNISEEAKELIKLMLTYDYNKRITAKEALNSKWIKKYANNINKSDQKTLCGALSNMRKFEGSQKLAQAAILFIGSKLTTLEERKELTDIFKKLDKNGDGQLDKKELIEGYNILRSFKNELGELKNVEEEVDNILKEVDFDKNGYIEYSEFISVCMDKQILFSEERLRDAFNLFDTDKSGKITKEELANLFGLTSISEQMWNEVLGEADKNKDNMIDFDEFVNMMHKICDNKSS

As for `Cc1[nH]c(C)c(-c2ccc(Oc3ccc(OC(F)(F)F)cc3)cc2)c(=O)c1Br`, the growth inhibition is 95% (active) and 97% (active) in assay [1]; 96% (active) in assay [4]. The inhibition in assay [2] was -4% and -1%; in assay [3], 1% and 2%. For the same compound, the result in assay [5], in assay [6], in assay [7] and in assay [8] was inactive.
`Cc1[nH]c(C)c(-c2ccc(CCc3ccc(N)cc3)cc2)c(=O)c1Cl`: the growth inhibition in assay [1] and in assay [4] was 97% (active) throughout. In addition, the inhibition in assay [2] is 2%; in assay [3], 5%. In addition, the outcome in assay [5], in assay [6], in assay [7] and in assay [8] was inactive.
With `Cc1cc(O)c(-c2cc(C(=O)Nc3cccnc3)[nH]n2)cc1C`, the growth inhibition in assay [1] and in assay [4] was 97% (active) throughout. Moreover, the inhibition in assay [2] was 12%; in assay [3] it was -7%. Also, the outcome in assay [5], in assay [6], in assay [7] and in assay [8] was inactive.
Turning to `Cc1cccc2[nH]c(-c3ccc(-c4cccc(CN5CCCC5CN)c4)s3)nc12` (stereo not drawn), the results for the growth inhibition in assay [1] and in assay [4] were 45% and 91% (active), respectively. Also, the inhibition in assay [2] was 20%; in assay [3] it was 5%. The outcome in assay [5], in assay [6], in assay [7] and in assay [8] was inactive.
Take `CCN(CC)c1cc(C)c2cc(NC(=O)c3cc(=O)c4ccccc4o3)ccc2n1`: the figures for the growth inhibition in assay [1] and in assay [4] were 67% (active) and 97% (active), respectively. Moreover, the inhibition in assay [2] is 14%; in assay [3], 1%. Also, the outcome in assay [5], in assay [6], in assay [7] and in assay [8] was inactive.
With `Oc1ccc(OCc2ccccn2)cc1`, the growth inhibition in assay [1] is 0%; in assay [4] it was 98% (active). For the same compound, the inhibition in assay [2] is 5%; in assay [3], 2%. Besides, the outcome in assay [5], in assay [6], in assay [7] and in assay [8] was inactive.
Regarding `CCc1cn(CC(=O)N(CCOc2ccc(-c3ccc(C(F)(F)F)cc3)cc2)CCN(CC)CC)c(SCc2ccc(F)cc2)nc1=O`, the growth inhibition in assay [1] was 29%; in assay [4] it was 95% (active). Moreover, the values for the inhibition in assay [2] and in assay [3] were 46% and -3%, respectively. For the same compound, the result in assay [5], in assay [6], in assay [7] and in assay [8] was inactive.
As for `NC1=NC(c2ccccc2)(c2ccccc2)C(=O)N1CC1CCC1`, the growth inhibition was 74% (active) in assay [1] and 96% (active) in assay [4]. Further, the inhibition in assay [2] was 17%; in assay [3], 3%. Further, the outcome in assay [5], in assay [6], in assay [7] and in assay [8] was inactive.
As for `CCc1cn2c3c(cc(C(=O)N[C@@H](Cc4cc(F)cc(F)c4)[C@H](O)CNC4CC4)cc13)N(C)S(=O)(=O)CC2`, the results for the growth inhibition in assay [1] and in assay [4] were 99% (active) and 100% (active), respectively. Also, the inhibition is 3% in assay [2] and 0% in assay [3]. Moreover, the result in assay [5], in assay [6], in assay [7] and in assay [8] was inactive.
For the compound `CC(C)CNCc1cccc(-c2cccc(CNCCCN3CCN(C)CC3)c2)c1`, the growth inhibition in assay [1] was 7%; in assay [4] it was 88% (active). The inhibition in assay [2] was 5%; in assay [3] it was 1%. In addition, the outcome in assay [5], in assay [6], in assay [7] and in assay [8] was inactive.
Take `NC1=NC(c2ccccc2)(c2ccccc2)C(=O)N1C1CCCCC1`: the growth inhibition is 87% (active) in assay [1] and 100% (active) in assay [4]. The inhibition in assay [2] is 13%; in assay [3], 0%. The outcome in assay [5], in assay [6], in assay [7] and in assay [8] was inactive.
In the case of `N#CC(c1ccc(Br)cc1)c1ccc2c(C(F)(F)F)cc(C(F)(F)F)nc2n1` (stereo not drawn), the values for the growth inhibition in assay [1] and in assay [4] were 98% (active) and 101% (active), respectively. Besides, the inhibition was 75% (active) in assay [2] and -2% in assay [3]. Further, the outcome in assay [5], in assay [6], in assay [7] and in assay [8] was inactive.
For `CN1CCN(c2cccc(-c3nnc(-c4cccc(OCC(=O)NCc5ccc(C(F)(F)F)cc5)c4)o3)c2)CC1`, the results for the growth inhibition in assay [1] and in assay [4] were 86% (active) and 98% (active), respectively. In addition, the inhibition in assay [2] is 10%; in assay [3], -4%. Moreover, the outcome in assay [5], in assay [6], in assay [7] and in assay [8] was inactive.
For `CCCOc1cccc(C(=O)N[C@@H](Cc2ccccc2)[C@H](O)CNCc2cccc(OC)c2)c1`, the growth inhibition in assay [1] was 18%; in assay [4], 102% (active). Also, the inhibition is 14% in assay [2] and -3% in assay [3]. Besides, the result in assay [5], in assay [6], in assay [7] and in assay [8] was inactive.
Consider `CCC(CC(NCCCCNC(=O)c1ccc(NC(=O)c2ccc(Cl)cc2)cc1)c1ccccc1)c1ccccc1OC` (stereo not drawn), for which the growth inhibition is 76% (active) and 56% (active) in assay [1]; 100% (active) and 89% (active) in assay [4]. Also, the inhibition in assay [2] is 23% and 10%; in assay [3], -1% and 1%. Besides, the outcome in assay [5], in assay [6], in assay [7] and in assay [8] was inactive.
Take `Cn1nc(-c2ccc(CN[C@@H]3CCc4ccc(O)cc43)cc2)c2cnc(NCCCN3CCCC3)nc21`: the growth inhibition in assay [1] is 61% (active); in assay [4], 101% (active). In addition, the values for the inhibition in assay [2] and in assay [3] were 8% and 2%, respectively. In addition, the outcome in assay [5], in assay [6], in assay [7] and in assay [8] was inactive.

Values taken from PubChem BioAssay.
